# Test results as given in PubChem BioAssay (NCI).
# The panel holds about 83,000 compounds, 20% with a hit somewhere; the sample as a whole holds those more often.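 Cells were grown in 96-well plates and exposed to the test compound at a single concentration for 48 hours; results are reported as percent growth, with values below 10 considered active.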 Values without a mark were called inactive. Activity calls are given as the source filed them.
# What was measured:
# Assay in all cases: NCI-60 one-dose screen, 48 h (100 = growth as untreated, 0 = no growth, -100 = all killed)
# Conditions in all cases: 10 µM unless noted
# SK-MEL-2 melanoma = system: SK-MEL-2 melanoma
# EKVX NSCLC = system: EKVX NSCLC
# SN12C renal = system: SN12C renal
# UO-31 renal = system: UO-31 renal
# TK-10 renal = system: TK-10 renal
# ACHN renal = system: ACHN renal
# A498 renal = system: A498 renal
# CCRF-CEM leukemia = system: CCRF-CEM leukemia
# MOLT-4 leukemia = system: MOLT-4 leukemia
# SR leukemia = system: SR leukemia
# RPMI-8226 leukemia = system: RPMI-8226 leukemia
# OVCAR-5 ovarian = system: OVCAR-5 ovarian
# OVCAR-4 ovarian = system: OVCAR-4 ovarian
# SK-OV-3 ovarian = system: SK-OV-3 ovarian
# IGROV1 ovarian = system: IGROV1 ovarian
# OVCAR-3 ovarian = system: OVCAR-3 ovarian
# HS 578T breast = system: HS 578T breast
# NCI/ADR-RES ovarian = system: NCI/ADR-RES ovarian
# OVCAR-8 ovarian = system: OVCAR-8 ovarian
Structure (SMILES),growth (SK-MEL-2 melanoma),growth (EKVX NSCLC),growth (SN12C renal),growth (UO-31 renal),growth (TK-10 renal),growth (ACHN renal),growth (A498 renal),growth (CCRF-CEM leukemia),growth (MOLT-4 leukemia),growth (SR leukemia),growth (RPMI-8226 leukemia),growth (OVCAR-5 ovarian),growth (OVCAR-4 ovarian),growth (SK-OV-3 ovarian),growth (IGROV1 ovarian),growth (OVCAR-3 ovarian),growth (HS 578T breast),growth (NCI/ADR-RES ovarian),growth (OVCAR-8 ovarian)
COc1cc(C(=O)c2cnc(-c3cccc4[nH]ccc34)[nH]2)cc(OC)c1OC,39.9%,42.4%,31.1%,26.7%,63.4%,30.2%,-15.9% (active),10.3%,14.2%,13.9%,15.8%,50.1%,38.9%,35.6%,26.6%,-18.1% (active),30.9%,11.2%,–
COc1ccc(OC)c(/C=C/C(=O)N/N=C/c2ccc(Cl)cc2)c1,22.3%,43.1%,46.2%,30.1%,51%,48.4%,12.5%,13.7%,26.3%,–,21.3%,28.4%,40.2%,-4.93% (active),17.9%,-43.4% (active),-1.72% (active),3.82% (active),–
CCOC(=O)c1c2c(n(-c3ccc(C#N)cc3)c1-c1ccccc1)C=CCC2,79.6%,93.2%,101%,81.8%,96.5%,86.8%,96.7%,95.8%,81.2%,92.1%,85.8%,96.7%,77.2%,89.6%,77.9%,105%,99.3%,94%,–
O=CN1N=C(c2ccc(Nc3ccnc4cc(Cl)ccc34)cc2)CC1c1ccccc1 (stereo unspecified),32.6%,46.2%,53.8%,24.1%,59.7%,33.4%,21.2%,15%,13.8%,–,17.2%,84.1%,39%,41.3%,50.2%,14.6%,47.5%,7.22% (active),–
C=CCNc1ccc2c3c(cccc13)C(=O)N(N1C(=O)c3cccc4cccc(c34)C1=O)C2=O,107%,92.8%,101%,81.1%,105%,103%,119%,109%,101%,–,109%,101%,107%,108%,103%,108%,97.2%,101%,100%
COC(=O)c1ccc2[nH]c(O)c(C(=Nc3ccc(N(C)C(=O)CN4CCN(C)CC4)cc3)c3ccccc3)c2c1,-4.99% (active),54%,17.6%,16%,51.6%,7.31% (active),-35.9% (active),10.7%,12.1%,–,-6.02% (active),57.2%,34.2%,5.32% (active),10.2%,50.5%,-18.2% (active),83.8%,–
Cc1cccc2c3c(sc12)C(c1ccc(F)cc1)C(C#N)=C(N)O3 (stereo unspecified),50.1%,52.6%,25.2%,36.7%,78.8%,24.8%,4.47% (active),13.8%,12.5%,9.36% (active),–,25.9%,60.8%,60.7%,20.6%,3.36% (active),28.7%,12%,18.9%
O=C(Nc1nc2ccc(F)cc2s1)c1cccnc1Nc1ccc(Cl)cc1Cl,43.5%,1.03% (active),9.61% (active),28.5%,11.4%,27.5%,-4.34% (active),-3.42% (active),46%,32.8%,–,64.3%,-31.3% (active),44%,30.5%,-3.55% (active),20.9%,1.58% (active),–
CCc1ccccc1-n1c(N)c(C#N)c(-c2ccc(Cl)cc2)c(C#N)c1=O,117%,97.7%,106%,76.9%,157%,107%,127%,-18.3% (active),105%,–,84.2%,108%,93.3%,108%,87%,107%,92.2%,102%,111%
COc1ccc(-c2conc2-c2ccccc2)cc1,41.6%,52.7%,33.2%,45.2%,6.72% (active),36.5%,-14% (active),25.7%,34.4%,–,32.7%,27.7%,47.8%,38.2%,26.2%,-28.5% (active),7.75% (active),6.05% (active),18.1%
